Consider two molecules from PubChem BioAssay AID2125 (NMMLSC, 2009).

Unmarked numbers belong to inactive results.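 The calls were made as follows: active = combined score above 50, rising as EC50 falls below 10 µM and growth at top dose drops; inactive = the rest.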 Peptide text beside a SMILES is read from it. * marks the point of attachment. Cbz = O=C(OCc1ccccc1)*

The subject of the experiment is YE3961. Briefly: growth inhibition of S. cerevisiae strain panel, profiling panel, 26S proteasome disassembly project, secondary panel, OD600 (AID 2125). As to conditions: growth OD600, 6-8 h, at 100 µM, hits give low values.

As to `CC(C)C[C@@H](C=O)NC(=O)[C@H](CC(C)C)NC(=O)[C@H](CC(C)C)NC(=O)OCc1ccccc1` (Cbz-Leu-Leu-Leu-aldehyde), the percent response (growth) was 59%.

On to `CC(=O)N1C(=O)C(=C2C=C(C)OC(C)=C2)c2ccccc21`, for which the percent response (growth) was 78.5%.
